Screening data deposited in PubChem BioAssay by several laboratories.
A selection: hits, their analogues and other compounds. The true share with any hit is near 4%.
Mtb bLac sens = beta-lactam sensitization of Mtb H37Rv | M. tuberculosis H37Rv growth with meropenem, percent inhibition | inhibition, % at 25 µM | actives 0.27% (n = 330,000) | AID 434955;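 further: growth measured after seven days incubation then overnight dye step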
Rv3671c protease = Rv3671c (M. tuberculosis) protease inhibition; inhibition, % at 5.96 µM; actives 0.048% (n = 320,000); AID 2606; in the data active means inhibition above about 38%;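 further: extracellular domain of Rv3671c used as enzyme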
Mtb FBA inh = inhibits M. tuberculosis FBA enzyme; P9WQA3; inhibition, % at 1 µM; actives 2.3% (n = 360,000); purified M. tuberculosis FBA, fluorescence read-out; in the data active means inhibition above about 27%
Target sequence (P9WQA3 whole entry, looked up): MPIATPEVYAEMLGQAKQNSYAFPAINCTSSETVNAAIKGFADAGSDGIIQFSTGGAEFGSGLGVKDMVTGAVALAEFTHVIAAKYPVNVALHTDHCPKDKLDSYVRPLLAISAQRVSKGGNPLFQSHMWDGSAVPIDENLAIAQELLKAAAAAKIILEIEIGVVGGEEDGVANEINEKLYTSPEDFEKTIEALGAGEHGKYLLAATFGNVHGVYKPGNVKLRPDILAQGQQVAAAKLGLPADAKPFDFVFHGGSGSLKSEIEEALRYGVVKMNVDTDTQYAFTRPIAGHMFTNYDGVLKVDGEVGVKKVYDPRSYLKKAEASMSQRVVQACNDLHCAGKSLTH
RecA splice inh = inhibitors of M. tuberculosis RecA intein splicing; actives 0.75% (n = 290,000); P9WHJ3; inhibition, % (no concentration beside the values); cell-free RecA intein splicing, fluorescence; AID 2221; in the data active means inhibition above about 30%; inconclusive means no clear call, values can overlap the other calls
GDH-TPI counter-1 = GDH-TPI coupled enzyme inhibition counter-screen; GDH-TPI coupled enzyme counterscreen, NADH absorbance; inhibition, % at 4.8 µM; actives 1.2% (n = 360,000); AID 588335; in the data active means inhibition above about 30%
UGM FP inh = inhibitors of M. tuberculosis UDP-galactopyranose mutase; P9WIQ1; actives 0.06% (n = 320,000); inhibition, % at 10 µM; purified UGM, fluorescence polarization probe displacement; in the data active means inhibition above about 10%, passing the limit was not always enough; inconclusive means no clear call, values can overlap the other calls
Mtb FBA confirm = confirmation of M. tuberculosis fructose-bisphosphate aldolase inhibitors | AID 651616 | shares compounds with Mtb FBA inh | actives 78% (n = 5,600) | purified M. tuberculosis FBA, fluorescence read-out | inhibition, % at 1 µM; in the data active means inhibition above about 27%
GDH-TPI counter-2 = counter-screen for M. tuberculosis FBA inhibitors: GDH-TPI coupled enzyme inhibition. shares compounds with Mtb FBA inh. GDH-TPI coupled enzyme counterscreen, fluorescence. inhibition, % at 1 µM. actives 81% (n = 5,600); in the data active means inhibition above about 10%
GDH-TPI DR = GDH-TPI dose response counter-screen for Mtb FBA; shares compounds with Mtb FBA inh; GDH-TPI coupled enzyme assay, fluorescence, artifact counterscreen; IC50, µM; actives 79% (n = 170)
Each line names hits and unclear results; the compound was inactive in the other large screens (follow-up assays come after a bar, where shown). Unless noted, how the calls were made is not given here.

CCC(=O)NCCCNc1nc2c(C)cccc2cc1C#N	Mtb FBA inh 38 (no result: RecA splice inh) | Mtb FBA confirm 142 | GDH-TPI counter-2 102
Cc1ccc(C)c(S(=O)(=O)N(C)C2CCS(=O)(=O)C2)c1 (configuration not stated)	none
COc1cc(C(=O)NNC(=S)NC(=O)c2ccc(F)cc2)cc(OC)c1OC	none
Nc1c(C(=O)NCc2ccco2)c2nc3ccccc3nc2n1CCN1CCCCC1	Mtb FBA inh 91 | Mtb FBA confirm inactive | GDH-TPI counter-2 inactive | GDH-TPI DR 1.6
COc1cccc(-c2cnc(C(O)c3cccc(F)c3)[nH]2)c1 (configuration not stated)	none (no result: Mtb bLac sens, Rv3671c protease, RecA splice inh, UGM FP inh)
Cc1c(OCC(=O)N2CCC[C@@H]2C(=O)O)ccc2c3c(c(=O)oc12)CCC3	Mtb FBA inh 36.4 | Mtb FBA confirm 93.2 | GDH-TPI counter-2 88.1
Cc1ccc(-c2nc3ccccc3[nH]2)s1	Mtb FBA inh 57.6 | Mtb FBA confirm 68.3 | GDH-TPI counter-2 62.9
N#Cc1ccccc1N1CCN(C(=O)c2ccc(NC(=O)c3ccc(Br)o3)cc2)CC1	none (no result: RecA splice inh)
CN(C)CCSc1nc(N)c2c3c(sc2n1)CN(C)CC3	Mtb FBA inh 38 | Mtb FBA confirm 73 | GDH-TPI counter-2 62
COc1cccc(C(=O)NCC(=O)N2CCN(c3ccc(C(F)(F)F)cn3)CC2)c1	none (no result: Mtb bLac sens, Rv3671c protease, RecA splice inh, UGM FP inh)
CC(NC(=O)c1ccc(OC2CCN(C(=O)c3cccnc3)CC2)cc1)C1CC1 (configuration not stated)	none
COc1ccc(NCc2cc(=O)oc3cc(NC(C)=O)ccc23)cc1	Mtb FBA inh 73.0 | Mtb FBA confirm 120.7 | GDH-TPI counter-2 88.4
O=C1C2CC=CCC2C(=O)N1Cc1nnc(-c2ccccc2Br)o1 (configuration not stated)	none
C/C=C(/C)C(=O)O[C@H]1[C@@H](O)c2c(ccc3ccc(=O)oc23)OC1(C)C	Mtb FBA inh 34.3 | Mtb FBA confirm 92.8 | GDH-TPI counter-2 79.5
CCCCCCCCCCCC(=O)c1c(O)cccc1O	none (no result: RecA splice inh)
CC(=O)Nc1ccc(CN2C(=O)C(C)ON=C2c2ccccc2-c2ccco2)cc1 (configuration not stated)	none (no result: Mtb bLac sens, Rv3671c protease, RecA splice inh, UGM FP inh)
c1cc(-c2ccc(N3CCOCC3)cc2)n2cnnc2c1	Mtb FBA inh 92.1 (no result: Mtb bLac sens, Rv3671c protease, RecA splice inh, UGM FP inh) | Mtb FBA confirm 173.7 | GDH-TPI counter-2 151.4
COc1ccc(-c2cc(-c3ccccc3)c(C#N)c(=S)[nH]2)cc1	none
CNC(=S)N/N=C/c1ccc(-c2ccc(C(=O)O)cc2)o1	Mtb FBA inh 40.7, GDH-TPI counter-1 53.1 | Mtb FBA confirm active | GDH-TPI counter-2 active
CSc1ccc(/C=C/C(=O)N2CCCN(C)CC2)cc1	Mtb FBA inh 32 | Mtb FBA confirm 52 | GDH-TPI counter-2 45
CN(C(=O)COC(=O)c1ccc2ccccc2n1)c1ccccc1	none (no result: RecA splice inh)
FCc1nc2nc(Cl)c(Cl)nc2[nH]1	none (no result: Mtb bLac sens, Rv3671c protease, RecA splice inh, UGM FP inh)
Cc1coc2c1c(C)cc1oc(=O)c(CC(=O)NCCCN3CCCC3=O)c(C)c12	Mtb FBA inh 66 | Mtb FBA confirm inactive | GDH-TPI counter-2 inactive | GDH-TPI DR 2.3
CCc1cc(=O)oc2cc(OC3CCCCC3=O)ccc12 (configuration not stated)	Mtb FBA inh 53.2 | Mtb FBA confirm 191.9 | GDH-TPI counter-2 163.6
O=C1OC(CC(=O)N(Cc2nnc(-c3ccccc3Cl)o2)C2CC2)c2ccccc21 (configuration not stated)	none (no result: RecA splice inh)
Cc1ccccc1CNC(=O)CCNS(=O)(=O)c1ccc(OC(F)(F)F)cc1	none (no result: RecA splice inh)
C/C(=N\N=C(N)N)c1ccc(Cl)cc1Cl	Mtb FBA inh 28.4 | Mtb FBA confirm 28.7 | GDH-TPI counter-2 17.1
COc1ccc2oc(=Nc3cccc(F)c3)c(C(N)=O)cc2c1	Mtb FBA inh 39 | Mtb FBA confirm inactive | GDH-TPI counter-2 inactive
Nc1nc2n(n1)C(c1cccs1)CC(c1ccc(Br)cc1)N2 (configuration not stated)	Mtb FBA inh 48 | Mtb FBA confirm inactive | GDH-TPI counter-2 inactive | GDH-TPI DR 7.8
CC(C)c1cccc(C(C)C)c1NC(=O)COC(=O)[C@H](C)NC(N)=O	none
C/C(O)=c1/cnc2nc3ccccc3n2c1=O	Mtb FBA inh 29.8 | Mtb FBA confirm inactive | GDH-TPI counter-2 20.9
COc1cccc(OCC(=O)Nc2c3c(nn2-c2ccccc2)CS(=O)(=O)C3)c1	Mtb bLac sens inconclusive
CNC(=O)c1cc2cc(OC)ccc2n1CCN(C)C	Mtb FBA inh 29.4 | Mtb FBA confirm 109.8 | GDH-TPI counter-2 74.3
CC(C)c1nc(N2CCN(C(=O)c3ccco3)CC2)c(C#N)c2c1COC(C)(C)C2	Mtb FBA inh 37 | Mtb FBA confirm active | GDH-TPI counter-2 active
Cc1cc(C)n2c(Br)c(CN3CC4CC(C3)c3cccc(=O)n3C4)nc2n1 (configuration not stated)	none
CCOC(=O)Cc1c(Cl)c2ccccc2[nH]c1=O	none
C1CCC(Nc2nnnn2C2CCCCC2)CC1	none
CC1(c2ccc3ccccc3c2)NC(=O)N(CC(=O)N2CCCC(C(F)(F)F)C2)C1=O (configuration not stated)	none (no result: RecA splice inh)
COc1cc(N=Cc2c(CO)cnc(C)c2O)cc(OC)c1OC	Mtb FBA inh 82 | Mtb FBA confirm 63 | GDH-TPI counter-2 63
Nc1ccc(-c2nc3ccc(-c4nc5ccccc5o4)cc3[nH]2)cc1	Mtb FBA inh 84.3, GDH-TPI counter-1 57.4 | Mtb FBA confirm 36.4 | GDH-TPI counter-2 24.5
COC(=O)c1cc(CNC(=O)CCCSc2ccccc2)ccc1OC	none (no result: Mtb bLac sens, Rv3671c protease, UGM FP inh)
COC(=O)Cc1c[nH]c2cccc(OCC(O)CN(Cc3ccc([N+](=O)[O-])cc3)C(C)(C)C)c12 (configuration not stated)	none
Cn1c(=O)c2cc(NC(=S)NC3CC3)ccc2n1Cc1ccccc1	Mtb FBA inh 41 (no result: Mtb bLac sens, Rv3671c protease, RecA splice inh, UGM FP inh) | Mtb FBA confirm inactive | GDH-TPI counter-2 inactive
C=C(C)c1cccc(C(C)(C)NC(=O)N2CCN(CC)CC2)c1	none
CC(C)(C)C(=O)Nc1ccc2oc(-c3cc(F)c(F)cc3Cl)nc2c1	Mtb FBA inh 53 | Mtb FBA confirm 70 | GDH-TPI counter-2 47
O=C(CCNc1cccc(F)c1)c1cc2ccccc2o1	Mtb FBA inh 28.4 | Mtb FBA confirm inactive | GDH-TPI counter-2 inactive
CCOC(=O)C1CCN(S(=O)(=O)c2ccc3c4c(cccc24)C(=O)N3CC)CC1	Mtb FBA inh 42.6 (no result: RecA splice inh) | Mtb FBA confirm 48.9 | GDH-TPI counter-2 30.5
CCOc1cc(C(=O)N2CCC(CC3CC(c4cccc(Br)c4)=NO3)(C(=O)NCC3CCCCC3)CC2)cc(OCC)c1OCC (configuration not stated)	none
